# In PubChem BioAssay (NCI):
# This is part of a sample that, as a whole, favours compounds with a hit. Of some 83,000 tested, about 20% had one in any assay.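 Single-dose data. Exposure time 48 hours. Values below 10 considered active.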 A number with no mark means an inactive call. Active and inactive are the calls of the source.
# Experiments:
# Test in all cases: NCI-60 one-dose screen, 48 h (100 = growth as untreated, 0 = no growth, -100 = all killed)
# Conditions in all cases: 10 µM
# [1] = tested on: COLO 205 colon
# [2] = tested on: MDA-MB-231 breast
# [3] = tested on: RXF 393 renal
# [4] = tested on: LOX IMVI melanoma
# [5] = tested on: OVCAR-4 ovarian
# [6] = tested on: HS 578T breast
# [7] = tested on: NCI/ADR-RES ovarian
# [8] = tested on: T-47D breast
# [9] = tested on: BT-549 breast
# [10] = tested on: MDA-MB-435 melanoma
# [11] = tested on: SW-620 colon
# [12] = tested on: MCF7 breast
# [13] = tested on: HCC-2998 colon
# [14] = tested on: KM12 colon
# [15] = tested on: SK-MEL-5 melanoma
# [16] = tested on: HCT-116 colon
SMILES,growth [1],growth [2],growth [3],growth [4],growth [5],growth [6],growth [7],growth [8],growth [9],growth [10],growth [11],growth [12],growth [13],growth [14],growth [15],growth [16]
O=C1NC(=S)S/C1=C\c1cn(-c2ccccc2)nc1-c1ccc([N+](=O)[O-])cc1,11.7%,24.7%,3.42% (active),29.1%,15%,30.1%,13.6%,6.73% (active),-16% (active),6.24% (active),21.7%,6.25% (active),22.4%,24.4%,–,–
O=C(Nc1ccc(Oc2ncnc3scc(Nc4n[nH]c(=S)s4)c23)cc1)C1(C(=O)Nc2cccc(C(F)(F)F)c2)CC1,–,92.7%,118%,–,108%,100%,104%,86.7%,96.1%,105%,103%,23.3%,107%,–,95%,99.7%
COc1cccc(C(=O)CSc2nc(-c3ccc(OCc4ccccc4)c(OC)c3)c(C#N)c(=O)[nH]2)c1,–,91.1%,93%,–,96.8%,90.8%,96.9%,90.7%,102%,95.7%,102%,91.3%,111%,–,98.5%,–
COc1cc(C2CC(c3ccc(Oc4ccc(Cl)cc4)cc3)=NN2c2nc(-c3ccc(Cl)cc3)c(C#N)c(N3CCOCC3)n2)cc(OC)c1OC (stereo unspecified),101%,100%,107%,80.6%,103%,104%,98.9%,91.8%,116%,94.2%,101%,84.6%,100%,–,–,–
Cn1cc(-c2nc(N)nnc2-c2c[nH]c3ccccc23)c2cc(Br)cnc21,-75.9% (active),16.3%,6.16% (active),–,32.1%,40.7%,3.11% (active),65.2%,-29.6% (active),-25.2% (active),24.7%,4.57% (active),-35% (active),–,-81.3% (active),–
Cc1ccc2c(c1)C(=O)/C(=C/c1c[nH]c3ccccc13)S2,–,59.7%,-28.1% (active),–,40.9%,55.6%,71.6%,33.5%,33.8%,43.8%,28.6%,18.6%,65.8%,–,–,14.2%
CCn1c(SCC(=O)Nc2ccc(-c3nc4ccccc4[nH]3)cc2)nc2ccccc2c1=O,–,-71.1% (active),-87.1% (active),-63% (active),-84.1% (active),-37.8% (active),-42.6% (active),-58.2% (active),-83.6% (active),-94.7% (active),-35.5% (active),-71.7% (active),-31.6% (active),-14.5% (active),–,–
O=C(Nc1ccc(OCC(=O)c2ccc(Cl)cc2)cc1)Nc1ccc(Cl)c(C(F)(F)F)c1,-49.4% (active),48.1%,-60.8% (active),–,38.1%,18%,57.6%,6.1% (active),76%,51.5%,47.7%,51.4%,33.4%,14.9%,–,–
Cc1cc(N=C2NC(=O)/C(=C/c3cc(C(C)(C)C)c(O)c(C(C)(C)C)c3)S2)n[nH]1,-9.38% (active),22.8%,-38.6% (active),1.11% (active),-42.7% (active),-3.19% (active),5.91% (active),3.32% (active),-1.78% (active),4.96% (active),15.3%,4.33% (active),22.5%,–,–,–
